A selection: hits, their analogues and other compounds. The true share with any hit is near 18%.
TDP1 inh: TDP1 (human) enzyme inhibition; Q9NUW8; recombinant TDP1, AlphaScreen DNA substrate cleavage; Potency, µM (titrated, usually from 130 µM), without a hit: top-dose activity change, negative = inhibition, most hits filed as inhibitors; actives 0.28% (n = 350,000); AID 485290; further: nearly all actives have a fitted effect of over 40% in size
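Recombinant E. coli-expressed Tdp1 (1 nM) preincubated with compound 15 min at RT, then 5'-biotin/3'-phosphotyrosine-FITC DNA substrate (15 nM) added for 5 min. AlphaScreen beads (10 ug/ml) added, 10 min RT; tyrosine-FITC cleavage read as signal loss.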
DT40 TDP1 CPT: growth inhibition of DT40 Tdp1-/-;hTDP1 cells with camptothecin (screen for TDP1 inhibitors) | chicken DT40 Tdp1-/-;hTDP1 cells + 20 nM CPT, ATP luminescence, 48 h | Potency, µM (highest dose often 46.2 µM), for the others: at the highest dose activity change, negative = growth inhibition, actives largely listed as inhibitors | actives 12% (n = 420,000) | AID 686979; further: nearly all actives have a fitted effect of over 55% in size
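Cell growth measured by CellTiter-Glo luminescence after a minimum 48 h, 37 C compound exposure with 20 nM CPT in Tdp1-knockout DT40 cells stably expressing hTDP1, seeded 400/well; qHTS titration format.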
PLK1 PBD block: inhibitors of human PLK1 polo-box domain binding | Plk1 PBD binding of FITC phosphopeptide, fluorescence polarization | Potency, µM, for the others: max response, negative = inhibition, hits mostly inhibitors | actives 2.8% (n = 360,000) | AID 720504; further: series mostly up to about 57 µM; nearly all actives have a fitted effect of over 65% in size
KAT2A inh: GCN5L2 (KAT2A) acetyltransferase inhibition | Q92830 | GCN5L2 HAT assay, ThioGlo1 CoA-SH fluorescence | Potency, µM (top dose mostly 58.9 µM), without a hit: at the highest dose activity change, negative = inhibition, hits mostly inhibitors | actives 0.21% (n = 390,000)
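Fluorescence readout, Ex340nm/Em540nm: ThioGlo1 (50uM final) reacts with free CoA thiol released as 20nM GCN5L2 acetylates H3(1-25) peptide (75uM) using acetyl-CoA (70uM). Compound and enzyme sat 15 min beforehand; 20 min room-temperature reaction.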
VDR inh: vitamin D3 receptor (human) inhibition | actives 0.93% (n = 400,000) | AID 504847 | VDR-SRC2-3 peptide fluorescence polarization, 2 h | P11473 | Potency, µM, for inactives: max response, negative = inhibition, most hits filed as inhibitors
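The screen uses fluorescence polarization to detect compounds that interfere with recruitment of the SRC2-3 coactivator peptide to VDR; plates are read after 2 h at room temperature.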
TDP1 cell noCPT: qHTS for Inhibitors of human tyrosyl-DNA phosphodiesterase 1 (TDP1): qHTS in cells in absence of CPT. actives 15% (n = 420,000). Potency, µM (highest dose often 46.2 µM), inactives show at the highest dose activity change, negative = growth inhibition, actives largely listed as inhibitors. DT40 Tdp1-/- hTDP1 cells, no CPT, ATP luminescence, 48 h. AID 686978, 2013; further: nearly all actives have a fitted effect of over 55% in size
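Luminescent ATP content (CellTiter-Glo) served as the growth readout. Knockout chicken DT40 cells expressing human TDP1 were exposed to compounds without camptothecin for a minimum 48 hr at 37 °C.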
The depositor's hits bear a star; u = inconclusive; x = no result given; [ ] = dose if it differs, or a comment. The call rests on the fitted dose curve; in most records, active means well fitted curve in the direction sought with a large enough effect; inconclusive means small, poorly fitted or top-dose-only effect, or another doubt; inactive means no such curve, though single readings can be large; an effect the other way counts as inactive or inconclusive. On the % scale 0 is the no-effect control and ±100 the full control effect; potency means the concentration at half of the fitted maximal effect.

SMILES	TDP1 inh	DT40 TDP1 CPT	PLK1 PBD block	KAT2A inh	VDR inh	TDP1 cell noCPT
COc1ccccc1CNc1ncnc2ccc(-c3cccnc3)cc12	16.4%[56.1 µM]	u	x	-13.0%	-0.3%	20.6µM*
Cc1c(C#N)c(N)nc(Cl)c1C#N	5.8%	-28.1%	-12.0%	0.3%	0.4%	u
O=C1NC2c3c(I)sc(I)c3C(=O)C2O1 (stereo not drawn)	x	6.51µM*	u	x	-20.1%	7.31µM*
O=C(c1cc(COc2ccc(F)cc2Cl)on1)N1CCC(OCc2cccnc2)CC1	2.7%	16.4µM*	-4.1%	-1.4%	9.1%	9.2µM*
CCN1CCN(S(=O)(=O)c2c(C)[nH]c(C)c2C(=O)N2CCCCC2)CC1	7.6%	-6.1%	-9.2%	-2.4%	25.2%	11.8%
CCCC[C@]12Cc3cc(C#N)ccc3C(O1)c1c(c3cc(F)ccc3oc1=O)O2	x	x	x	-26.5%[12.7 µM]	x	x
CCCC(NCC(O)COc1ccc(-c2ccccc2)cc1)c1ccccc1 (stereo not drawn)	-3.5%	7.31µM*	9.6%	-3.6%	14.8%	4.11µM*
CC(C)c1ccc(Nc2ncnc3c2c(-c2ccccc2)cn3-c2ccccc2)cc1	0.0%	3.66µM*	x	-4.5%	3.5%	u
Cc1ccc(NC(=O)c2cccc3c2C(=O)N(C2CCCCC2)C3)c(C)c1	1.9%	-9.4%	-12.1%	-7.4%	5.5%	u
Cc1ccc(C(C(=O)Nc2ccc3c(c2)OCO3)N(C)C(=O)/C=C\c2ccc3c(c2)OCO3)cc1 (stereo not drawn)	3.1%	u	-1.0%	-8.6%	-9.5%	u
Clc1ccccc1OCCNc1nc(NCC2CC2)nc2ccsc12	x	16.4µM*	-2.3%	x	x	8.2µM*
CC(=O)Nc1ccc(/C=C2\C=C(C(O)c3ccc(NC(C)=O)cc3)c3ccccc32)cc1 (stereo not drawn)	x	20µM*	x	x	x	10µM*
O=C(c1ccc(Cl)c(S(=O)(=O)N2CCOCC2)c1)N1CCc2ccccc2C1	1.7%	u	-15.4%	-2.9%	-3.6%	u
Cc1ccc(NC(=O)c2cccc3c2C(=O)N(C2CCCCC2)C3)cc1	-3.1%	u	0.0%	-11.7%	-7.1%	20.6µM*
CNc1nc(NCc2ccccc2)c2sccc2n1	x	18.4µM*	4.1%	x	x	16.4µM*
COc1ccc(S(=O)(=O)N(C)C[C@@H]2Oc3cc(C#CC4CCCCC4)ccc3S(=O)(=O)N([C@@H](C)CO)C[C@@H]2C)cc1	x	18.4µM*	-20.9%	x	x	18.4µM*
CC(=O)c1ccc(N2CCCC2)c(F)c1	4.8%	x	x	-4.2%	x	x
COC(=O)Nc1ccc(Cl)c(Cl)c1	4.3%	x	x	-11.9%	5.9%	x
CSc1ccc(Cl)c(C(=O)N2CCOc3ccccc32)c1	2.0%	18.4µM*	3.4%	-5.5%	-7.0%	16.4µM*
Cc1cc(Cl)ccc1NS(=O)(=O)c1ccc2c(c1)CC(C)N2C(=O)C1CCC1 (stereo not drawn)	8.7%	18.4µM*	x	-16.5%	9.7%	16.4µM*
COc1ccc(/C=C2\SC(=S)N(CC(=O)N3CCN(C)CC3)C2=O)cc1	4.2%	u	-4.2%	-3.7%	5.0%	20.6µM*

Bioassay records: PubChem BioAssay, National Center for Advancing Translational Sciences (NCATS)
